Drawing on ChEMBL document CHEMBL1201862, “PubChem BioAssay data set” (2004), this text covers Potency for 59 molecules.

Out of some 400,000 compounds screened, about 2,100 (0.53%) were called active. Another 14% or so got no clear call; they are omitted. No rule for the calls is given here. This excerpt belongs to a sample that is enriched for actives.

This test deals with Ataxin-2 (Homo sapiens) (UniProt Q99700). In words: qHTS for Inhibitors of ATXN expression. It counts as functional. (In general: Quantitative high-throughput screening tests each substance at several concentrations.)
Sequence of Ataxin-2 (Homo sapiens) (Q99700 whole entry): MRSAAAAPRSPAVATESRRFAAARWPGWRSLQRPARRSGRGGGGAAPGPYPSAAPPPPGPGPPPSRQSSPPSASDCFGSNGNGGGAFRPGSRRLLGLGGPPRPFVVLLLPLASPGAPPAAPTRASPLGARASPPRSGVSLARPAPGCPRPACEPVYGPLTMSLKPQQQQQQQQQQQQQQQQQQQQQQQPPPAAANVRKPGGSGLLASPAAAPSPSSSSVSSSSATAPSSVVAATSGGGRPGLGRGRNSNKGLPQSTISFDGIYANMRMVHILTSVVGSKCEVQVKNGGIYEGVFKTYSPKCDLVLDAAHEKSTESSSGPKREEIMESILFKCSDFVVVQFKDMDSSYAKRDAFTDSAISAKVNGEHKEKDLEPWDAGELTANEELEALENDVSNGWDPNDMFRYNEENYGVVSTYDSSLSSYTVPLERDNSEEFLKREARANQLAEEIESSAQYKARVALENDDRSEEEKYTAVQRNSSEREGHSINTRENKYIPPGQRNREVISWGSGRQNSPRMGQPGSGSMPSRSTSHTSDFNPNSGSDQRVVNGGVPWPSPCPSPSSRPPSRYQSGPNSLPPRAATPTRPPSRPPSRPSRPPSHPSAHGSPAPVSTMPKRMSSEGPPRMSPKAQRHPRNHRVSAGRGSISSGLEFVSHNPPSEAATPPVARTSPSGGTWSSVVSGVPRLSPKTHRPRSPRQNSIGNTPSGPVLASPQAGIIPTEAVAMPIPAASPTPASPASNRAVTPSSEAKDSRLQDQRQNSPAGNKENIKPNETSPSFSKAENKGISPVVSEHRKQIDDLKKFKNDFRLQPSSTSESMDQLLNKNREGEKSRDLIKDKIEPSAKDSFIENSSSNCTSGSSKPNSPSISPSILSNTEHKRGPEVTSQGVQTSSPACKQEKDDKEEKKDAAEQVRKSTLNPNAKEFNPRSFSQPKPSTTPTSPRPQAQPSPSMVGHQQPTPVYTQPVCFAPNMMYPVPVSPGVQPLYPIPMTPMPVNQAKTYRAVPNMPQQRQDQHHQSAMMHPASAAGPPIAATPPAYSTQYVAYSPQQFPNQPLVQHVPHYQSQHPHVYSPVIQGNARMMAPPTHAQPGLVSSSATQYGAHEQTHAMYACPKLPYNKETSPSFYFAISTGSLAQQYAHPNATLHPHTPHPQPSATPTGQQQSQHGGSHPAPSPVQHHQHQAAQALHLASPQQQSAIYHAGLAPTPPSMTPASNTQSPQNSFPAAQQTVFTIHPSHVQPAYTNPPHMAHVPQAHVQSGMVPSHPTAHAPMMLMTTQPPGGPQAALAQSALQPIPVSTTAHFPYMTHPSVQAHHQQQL
Take `Cn1cc(CN2CCc3c([nH]c4ccccc34)C2C2CCCCC2)cn1` (centres undefined): the Potency entry was “inactive”.
For `COC1(OC)C(/C=C/c2ccc(Cl)cc2)C(C#N)(C#N)C1(OC)OC` (centres undefined) the value was 31.6 µM (active); for `COc1ccc(OCC(O)CNCCOc2ccccc2OC)c(C(C)(C)C)c1` (centres undefined), 20 µM (active); for `Cc1ccc2nc(N3CCN(C=O)CC3)nc(-c3ccccc3)c2c1`, “inactive”.
For `CCCCCCN1C[C@@H](n2cc(-c3ccc(F)cc3)nn2)[C@H](O)C[C@@H]1c1ccc(OC)cc1` the value was 35.5 µM (active).
`O=C(CN1C(=O)NC2(CCOc3ccccc32)C1=O)Nc1ccc(F)c(F)c1F` (centres undefined): the Potency entry was “inactive”.
In the case of `CCOC(=O)c1c(NC(=O)c2nn(C)cc2[N+](=O)[O-])sc(C)c1C` it was “inactive”; in that of `CCOC(=O)c1c(C)[nH]c(C(=O)N(C)CC(=O)Nc2ccc(OCC)c(OCC)c2)c1C`, “inactive”.
With `Cc1ccc2nc3c(cc(C(=O)NCC4CCCO4)c(=N)n3C(C)C)c(=O)n2c1` (centres undefined), the Potency result was “inactive”.
For the molecule `O=c1c2ccccc2[nH]c2ccc(O)cc12`, the Potency entry was “inactive”.
For `Cc1ccc(C2=NN(C(=O)CCl)C(c3cccs3)C2)o1` (centres undefined) the value was 9.47 µM (active).
In the case of `Cc1ccc(S(=O)(=O)N2CCN(C(=O)CCn3cncn3)CC2)cc1C` it was “inactive”.
For `CCN1CCN(Cc2c(O)ccc3c2O/C(=C\c2ccccc2)C3=O)CC1` the value was “inactive”; for `O=C(N[C@@H](Cc1ccccc1)C(=O)OCc1ccccc1)c1ccco1`, “inactive”.
As to `CC(=O)OCCCCCCCCCCC[N+]1(C)CCCCC1`, the Potency entry is “inactive”.
For `COC(=O)c1cc2nc(-c3ccc(C)cc3)cc(C(F)(F)F)n2n1` the value was “inactive”; for `COc1ccccc1Nc1nc(Cl)c(C=O)s1`, “inactive”; for `O=C(Nc1cccc(-c2nc3ncccc3o2)c1)c1sc2ccccc2c1Cl`, 17.8 µM (active).
For `CC(/C=C(\O)c1ccc(Br)cc1)=N/NC(=O)c1ccccc1` the value was “inactive”; for `CCOc1ccc(CNc2nc3ccccc3n2C)cc1`, “inactive”; for `COc1ccc(/C=N/NC(=O)c2ccncc2)cc1CN1CCOCC1`, “inactive”.
For `COc1ccccc1[C@@H]1C(c2ccccc2)=NN(c2ccc(Br)cc2)[C@H]1C(=O)N1CCOC1=O` the value was “inactive”.
`NNc1nc(-c2ccccc2)c2ccccc2n1`: the Potency result is “inactive”.
In the case of `COc1ccc(C2NS(=O)(=O)N=C2N)cc1` (centres undefined) it was “inactive”; in that of `COc1ccccc1NC(=O)c1sc2nc(C)cc(C)c2c1N`, “inactive”.
In the case of `COc1ccccc1[C@@H]1C(c2cccc(Cl)c2)=NN(c2ccccc2)[C@H]1C(=O)N1CCOC1=O` it was “inactive”; in that of `O=c1cc(-c2ccccc2)c2cc(Cl)c3c(c2o1)CN(Cc1ccccc1)CO3`, “inactive”; in that of `Nc1ccc2nn(-c3ccccc3)nc2c1`, “inactive”.
As for `CN(C)c1ccc(/C=C/c2nc3ccccc3c(=O)n2CCO)cc1`, the Potency result is “inactive”.
For `CCOc1cc(Br)c(/C=C2/C(=O)N(C)C(=S)N2CC(=O)OC)cc1OC` the value was “inactive”.
For `CCn1nc(NC(=O)C(C)(C)C)c2cc3cccc(C)c3nc21` the value was “inactive”.
For `O=C(NCc1cccs1)c1cc(C2CC2)on1` the value was “inactive”; for `CCOC(=O)N1CCN(C(=O)C2CCN(C(=O)c3ccccc3C)CC2)CC1`, 35.5 µM (active); for `NC(=O)CC(NC(=O)Cc1ccc(Br)cc1)c1ccc(NC2CC3CCC2C3)c([N+](=O)[O-])c1` (centres undefined), 25.1 µM (active).
On to `O=C(CSc1ncccn1)N1CCc2ccccc2C1`, for which the Potency result is “inactive”.
In the case of `COc1ccccc1-c1cc(C(F)(F)F)nc(S(=O)(=O)CCCC(=O)NCc2ccc(F)cc2)n1` it was 26.7 µM (active).
In the case of `CCC(=O)Nc1c(-c2ccccc2)c(=O)c2ccccc2n1C` it was “inactive”; in that of `COc1ccc(N2C(=O)CC(Sc3nc[nH]n3)C2=O)c(OC)c1` (centres undefined), 28.2 µM (active).
In the case of `S=C(Nc1ccc2nc(-c3ccccn3)c(-c3ccccn3)nc2c1)N1CCOCC1` it was “inactive”; in that of `CC(C)Cn1c(N)c(C(=O)COC(=O)c2cc3ccccc3cc2O)c(=O)n(C)c1=O`, “inactive”; in that of `CCCNC(=O)C[S+]([O-])Cc1nc(-c2ccccc2C)oc1C` (centres undefined), “inactive”.
As to `O=C(C1=CC=CN2CCS(=O)(=O)N=C12)N1CCN(c2cccc(Cl)c2)CC1`, the Potency result was “inactive”.
For `Cc1cccn2c(=O)c3cc(C(=O)NCC4CCCO4)c(=N)n(C4CCCC4)c3nc12` (centres undefined) the value was “inactive”; for `C[C@H]1CN([C@@H](C)CO)C(=O)Cc2cc(NC(=O)CCC(F)(F)F)ccc2O[C@H]1CN(C)Cc1ccc(C(F)(F)F)cc1`, 39.8 µM (active); for `CCOc1ccc(Cl)cc1/C=N/NC(N)=O`, “inactive”.
For `Cc1ccc2nc(N(CCCN(C)C)C(=O)c3ccc4c(c3)CCCC4)sc2c1` the value was 39.8 µM (active); for `N#C/C(=C\c1ccccc1C(=O)O)c1nc2ccccc2[nH]1`, “inactive”; for `Cc1cc(N2CCN(C)CC2)nc2ccc(NC(=O)Nc3ccccc3)cc12`, 17.8 µM (active).
For the molecule `O=C(OCn1ncc(Cl)c(Cl)c1=O)c1cccc(C(F)(F)F)c1`, the Potency is 39.8 µM (active).
On to `O=C(c1nc(-c2ccc(Cl)cc2)n2c1CCCCC2)N1CCN(c2ccc(F)cc2)CC1`, for which the Potency was 22.4 µM (active).
For `Cc1ccsc1C(=O)Nc1ccc(O)c(-c2nc3ccccc3s2)c1` the value was “inactive”; for `CN(CC(=O)Nc1cccc(Cl)c1)S(=O)(=O)c1ccc2[nH]c3c(c2c1)CCCC3`, 39.8 µM (active).
For `CSCCC(NC(=O)C1CCCC1)c1nnc2ccccn12` (centres undefined) the value was “inactive”; for `CCOc1ccc(N(C)S(=O)(=O)c2c[nH]cn2)cc1`, “inactive”; for `COc1ccc2nc(Nc3ccccc3)sc2c1`, “inactive”.
For `CN(CCc1ccccc1)C(C(=O)Nc1ccc2c(c1)OCCO2)c1ccnc2ccccc12` (centres undefined) the value was 35.5 µM (active); for `CCCCCCCN(C(=O)CCl)c1cccc(C)c1`, 14.1 µM (active).
Regarding `CCN(Cc1cc(=O)n2cc(Cl)c(C)c(Cl)c2n1)Cc1nc(O)c2ccccc2n1`, the Potency entry was “inactive”.
For the molecule `COc1ccc(C(=O)c2sc3nc(C)cc(-c4cccs4)c3c2N)cc1OC`, the Potency entry was “inactive”.
